The supplement of paper PMC10849652
The full data set covers some 7,900 targets. This sample favours those with a hit. About 0.6% of all pairs of compound and target were hits. Values without a mark were called inactive.

Experiments:
Test in all cases: log2 fold change, soluble protein after heating vs DMSO (PISA); higher = thermal stabilisation; K562 cells, 10 uM, 30 min; active = over 0.2 and 3.5 SD of the protein, either way, in both replicates (recomputed)
[1] = compound: C1=CC=C(C=C1)[C@H](COC2=CC3=C(C=C2)NC(=O)N3)NC(=O)C4=CC=CN(C4=O)CC5=CC(=C(C=C5)F)F
Outline: (§1)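 K562 cells (2×10^6 cells/mL) were treated with 10 μM compound for 30 min, and aliquots were heated for 3 min over 48°C-58°C. Pooled aliquots were extracted in PBS with 0.5% NP-40 at 4°C, and the supernatant after 21,000xg for 90 min was measured by TMTpro 16plex LC-MS/MS with channel sums equalised. Reported thermal stability, relative to control samples and from duplicates, is a log2 fold change.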

[2] = compound: CC1=C(SC2=C1C(=N[C@H](C3=NN=C(N32)C)CC(=O)N)C4=CC=C(C=C4)Cl)C
Outline: as §1

[3] = compound: CC1=C2C(=CC=C1)N=C(N(C2=O)C3=CC=CC=C3C)CN4C=NC5=C(N=CN=C54)N
Outline: as §1

[4] = compound: Cc1sc2c(c1C)C(c1ccc(Cl)cc1)=N[C@@H](CC(=O)OC(C)(C)C)c1nnc(C)n1-2
Outline: as §1

[5] = compound: c1ccc([C@@H]2C[C@H]2NC2CCNCC2)cc1
Outline: as §1

MAST4 (UniProt O15021)
log2 fold change [1]: -0.081
log2 fold change [2]: 0.037
log2 fold change [3]: 0.061
log2 fold change [4]: -0.002
log2 fold change [5]: -0.041

MAGEA8 (UniProt P43361)
log2 fold change [1]: 0.075
log2 fold change [2]: -0.035
log2 fold change [3]: 0.02
log2 fold change [4]: -0.119
log2 fold change [5]: 0.077

IL27RA (UniProt Q6UWB1)
Sequence of UniProt Q6UWB1 (Q6UWB1 whole entry, looked up): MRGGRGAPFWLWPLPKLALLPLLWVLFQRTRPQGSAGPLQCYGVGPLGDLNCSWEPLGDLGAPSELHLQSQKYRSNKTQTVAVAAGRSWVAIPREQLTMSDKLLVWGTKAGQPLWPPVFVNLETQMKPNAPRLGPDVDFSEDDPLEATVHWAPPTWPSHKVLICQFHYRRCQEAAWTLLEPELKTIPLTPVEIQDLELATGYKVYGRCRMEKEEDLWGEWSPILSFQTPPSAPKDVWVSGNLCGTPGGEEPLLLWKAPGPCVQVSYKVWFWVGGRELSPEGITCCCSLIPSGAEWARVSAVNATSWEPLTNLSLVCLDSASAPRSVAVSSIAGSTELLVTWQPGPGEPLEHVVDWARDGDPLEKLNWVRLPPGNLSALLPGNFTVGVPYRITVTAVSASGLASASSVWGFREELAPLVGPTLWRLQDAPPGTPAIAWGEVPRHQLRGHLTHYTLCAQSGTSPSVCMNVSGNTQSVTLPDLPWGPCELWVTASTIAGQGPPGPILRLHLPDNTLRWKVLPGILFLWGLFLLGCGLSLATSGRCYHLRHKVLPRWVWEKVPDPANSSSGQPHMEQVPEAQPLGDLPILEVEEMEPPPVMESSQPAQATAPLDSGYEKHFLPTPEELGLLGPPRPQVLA
log2 fold change [1]: 0.021
log2 fold change [2]: 0.144
log2 fold change [3]: 0.002
log2 fold change [4]: 0.097
log2 fold change [5]: 0.096

MIEF1 (UniProt Q9NQG6)
log2 fold change [1]: -0.043
log2 fold change [2]: 0.053
log2 fold change [3]: 0.047
log2 fold change [4]: -0.024
log2 fold change [5]: -0.054

MFSD11 (UniProt O43934)
log2 fold change [1]: 0.04
log2 fold change [2]: 0.11
log2 fold change [3]: 0.104
log2 fold change [4]: -0.03
log2 fold change [5]: -0.049

MCUR1 (UniProt Q96AQ8)
log2 fold change [1]: -0.02
log2 fold change [2]: 0.018
log2 fold change [3]: 0.007
log2 fold change [4]: -0.008
log2 fold change [5]: -0.023

MED1 (UniProt Q15648)
log2 fold change [1]: -0.033
log2 fold change [2]: -0.009
log2 fold change [3]: 0.03
log2 fold change [4]: 0.079
log2 fold change [5]: 0.058

ILF2 (UniProt Q12905)
log2 fold change [1]: 0.047
log2 fold change [2]: -0.078
log2 fold change [3]: -0.141
log2 fold change [4]: 0.14
log2 fold change [5]: 0.034

MCCC2 (UniProt Q9HCC0)
log2 fold change [1]: 0.029
log2 fold change [2]: 0.038
log2 fold change [3]: -0.027
log2 fold change [4]: -0.022
log2 fold change [5]: 0.026

LTN1 isoform 3 (UniProt O94822)
log2 fold change [1]: -0.058
log2 fold change [2]: 0.015
log2 fold change [3]: 0.08
log2 fold change [4]: -0.003
log2 fold change [5]: -0.005

MAP4 (UniProt P27816)
log2 fold change [1]: 0.028
log2 fold change [2]: -0.017
log2 fold change [3]: -0.058
log2 fold change [4]: 0.003
log2 fold change [5]: 0.037

LAMP2 isoform 2 (UniProt P13473)
log2 fold change [1]: 0.051
log2 fold change [2]: -0.015
log2 fold change [3]: 0.04
log2 fold change [4]: 0.052
log2 fold change [5]: 0.007

LEMD3 (UniProt Q9Y2U8)
log2 fold change [1]: 0.067
log2 fold change [2]: 0.034
log2 fold change [3]: 0.119
log2 fold change [4]: -0.031
log2 fold change [5]: -0.01

MAP3K20 (UniProt Q9NYL2)
log2 fold change [1]: 0.02
log2 fold change [2]: -0.037
log2 fold change [3]: 0.017
log2 fold change [4]: 0.005
log2 fold change [5]: 0.022

KRAS isoform 2 (UniProt P01116)
log2 fold change [1]: -0.002
log2 fold change [2]: -0.065
log2 fold change [3]: 0.096
log2 fold change [4]: 0.005
log2 fold change [5]: 0.053

IK (UniProt Q13123)
log2 fold change [1]: 0.023
log2 fold change [2]: -0.067
log2 fold change [3]: -0.006
log2 fold change [4]: 0.041
log2 fold change [5]: -0.045

LDLR (UniProt P01130)
Sequence of UniProt P01130 (P01130 whole entry, looked up): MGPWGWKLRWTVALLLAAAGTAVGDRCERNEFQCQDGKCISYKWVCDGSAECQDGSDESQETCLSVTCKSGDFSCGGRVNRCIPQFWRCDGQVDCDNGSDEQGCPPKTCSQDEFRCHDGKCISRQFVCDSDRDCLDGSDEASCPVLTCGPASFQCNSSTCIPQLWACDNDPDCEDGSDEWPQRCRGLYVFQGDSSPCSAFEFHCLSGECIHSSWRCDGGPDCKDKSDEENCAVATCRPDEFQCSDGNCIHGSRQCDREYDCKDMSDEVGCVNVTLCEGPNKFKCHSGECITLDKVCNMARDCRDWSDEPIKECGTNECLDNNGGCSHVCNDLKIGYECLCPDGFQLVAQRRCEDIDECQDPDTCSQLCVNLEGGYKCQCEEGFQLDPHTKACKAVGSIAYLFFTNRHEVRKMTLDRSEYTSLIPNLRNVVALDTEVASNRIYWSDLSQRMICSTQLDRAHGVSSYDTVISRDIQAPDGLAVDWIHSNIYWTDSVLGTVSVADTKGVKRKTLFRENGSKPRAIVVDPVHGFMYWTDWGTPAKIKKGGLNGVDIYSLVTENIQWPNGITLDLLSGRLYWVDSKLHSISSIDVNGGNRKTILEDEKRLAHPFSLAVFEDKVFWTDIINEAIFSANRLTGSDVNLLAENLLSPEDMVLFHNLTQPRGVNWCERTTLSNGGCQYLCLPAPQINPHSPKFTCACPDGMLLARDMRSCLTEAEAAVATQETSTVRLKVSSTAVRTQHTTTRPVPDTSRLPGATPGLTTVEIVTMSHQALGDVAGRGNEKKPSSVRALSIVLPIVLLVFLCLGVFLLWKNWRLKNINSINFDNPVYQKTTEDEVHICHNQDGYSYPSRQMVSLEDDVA
log2 fold change [1]: -0.037
log2 fold change [2]: 0.014
log2 fold change [3]: 0.037
log2 fold change [4]: 0.022
log2 fold change [5]: 0.062

MASTL (UniProt Q96GX5)
log2 fold change [1]: 0.047
log2 fold change [2]: 0.081
log2 fold change [3]: 0.009
log2 fold change [5]: -0.02

MAP2K1 (UniProt Q02750)
log2 fold change [1]: -0.01
log2 fold change [2]: 0.033
log2 fold change [3]: 0.099
log2 fold change [4]: -0.015
log2 fold change [5]: 0

IKZF1 (UniProt Q13422)
log2 fold change [1]: -0.011
log2 fold change [2]: 0.05
log2 fold change [3]: 0.15
log2 fold change [4]: -0.009
log2 fold change [5]: 0.014

LPIN3 isoform 2 (UniProt Q9BQK8)
log2 fold change [1]: -0.047
log2 fold change [2]: 0.066
log2 fold change [3]: 0.075
log2 fold change [4]: -0.138
log2 fold change [5]: -0.044

MFSD5 isoform 2 (UniProt Q6N075)
Sequence of UniProt Q6N075 (Q6N075 whole entry, looked up): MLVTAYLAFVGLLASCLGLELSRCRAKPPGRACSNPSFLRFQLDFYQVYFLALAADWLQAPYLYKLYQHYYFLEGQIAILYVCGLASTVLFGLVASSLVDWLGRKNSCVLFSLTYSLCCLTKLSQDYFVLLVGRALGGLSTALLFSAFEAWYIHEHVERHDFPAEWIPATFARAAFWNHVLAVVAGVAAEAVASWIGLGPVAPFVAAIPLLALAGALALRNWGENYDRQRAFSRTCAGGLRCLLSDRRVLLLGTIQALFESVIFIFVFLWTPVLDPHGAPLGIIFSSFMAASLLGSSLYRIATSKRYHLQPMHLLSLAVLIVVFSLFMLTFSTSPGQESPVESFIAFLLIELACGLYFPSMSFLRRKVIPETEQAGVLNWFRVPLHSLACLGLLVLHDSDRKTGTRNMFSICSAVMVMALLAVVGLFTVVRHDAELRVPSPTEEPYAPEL
log2 fold change [1]: 0.071
log2 fold change [2]: 0.08
log2 fold change [3]: 0.112
log2 fold change [4]: -0.049
log2 fold change [5]: -0.055

ILRUN (UniProt Q9H6K1)
log2 fold change [1]: 0.029
log2 fold change [2]: 0.031
log2 fold change [3]: 0.119
log2 fold change [4]: 0.014
log2 fold change [5]: -0.009

MBLAC1 (UniProt A4D2B0)
log2 fold change [1]: -0.019
log2 fold change [2]: 0.067
log2 fold change [3]: -0.064
log2 fold change [5]: -0.029

LRRFIP1 (UniProt Q32MZ4)
log2 fold change [1]: 0.019
log2 fold change [2]: 0.036
log2 fold change [3]: -0.016
log2 fold change [4]: 0.023
log2 fold change [5]: 0.011

MFF (UniProt Q9GZY8)
Sequence of UniProt Q9GZY8 (Q9GZY8 whole entry, looked up): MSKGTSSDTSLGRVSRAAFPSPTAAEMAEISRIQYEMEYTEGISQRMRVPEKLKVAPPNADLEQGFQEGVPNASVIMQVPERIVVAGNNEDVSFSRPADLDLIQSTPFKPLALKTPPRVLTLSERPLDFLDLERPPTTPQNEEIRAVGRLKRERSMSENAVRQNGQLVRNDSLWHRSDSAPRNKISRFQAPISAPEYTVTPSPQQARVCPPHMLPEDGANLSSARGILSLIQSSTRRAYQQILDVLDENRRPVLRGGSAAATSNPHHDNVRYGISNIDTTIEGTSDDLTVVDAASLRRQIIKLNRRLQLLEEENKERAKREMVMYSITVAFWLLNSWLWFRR
log2 fold change [1]: -0.013
log2 fold change [2]: 0.041
log2 fold change [3]: 0.064
log2 fold change [4]: -0.017
log2 fold change [5]: -0.001

MAP3K4 isoform 2 (UniProt Q9Y6R4)
log2 fold change [1]: -0.047
log2 fold change [2]: 0.026
log2 fold change [3]: 0.057
log2 fold change [4]: -0.034
log2 fold change [5]: 0.018

IKZF1 isoform 2 (UniProt Q13422)
log2 fold change [1]: 0.335
log2 fold change [2]: 0.217
log2 fold change [3]: 0.052
log2 fold change [4]: -0.026
log2 fold change [5]: 0.061

MED8 isoform 2 (UniProt Q96G25)
Sequence of UniProt Q96G25 (Q96G25 whole entry, looked up): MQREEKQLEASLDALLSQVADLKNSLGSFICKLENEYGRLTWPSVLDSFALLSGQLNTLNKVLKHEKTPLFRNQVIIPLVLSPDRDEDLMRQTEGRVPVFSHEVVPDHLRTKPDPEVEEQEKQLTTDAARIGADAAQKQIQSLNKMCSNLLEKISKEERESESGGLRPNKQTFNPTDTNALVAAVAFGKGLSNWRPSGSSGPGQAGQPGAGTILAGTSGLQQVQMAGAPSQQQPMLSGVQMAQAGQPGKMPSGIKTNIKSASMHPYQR
log2 fold change [1]: 0.011
log2 fold change [2]: -0.053
log2 fold change [3]: -0.381 (active)
log2 fold change [5]: 0.039

MICU1 isoform 3 (UniProt Q9BPX6)
log2 fold change [1]: 0.005
log2 fold change [2]: -0.033
log2 fold change [3]: -0.06
log2 fold change [4]: 0.02
log2 fold change [5]: -0.036

MAGI1 (UniProt Q96QZ7)
Sequence of UniProt Q96QZ7 (Q96QZ7 whole entry, looked up): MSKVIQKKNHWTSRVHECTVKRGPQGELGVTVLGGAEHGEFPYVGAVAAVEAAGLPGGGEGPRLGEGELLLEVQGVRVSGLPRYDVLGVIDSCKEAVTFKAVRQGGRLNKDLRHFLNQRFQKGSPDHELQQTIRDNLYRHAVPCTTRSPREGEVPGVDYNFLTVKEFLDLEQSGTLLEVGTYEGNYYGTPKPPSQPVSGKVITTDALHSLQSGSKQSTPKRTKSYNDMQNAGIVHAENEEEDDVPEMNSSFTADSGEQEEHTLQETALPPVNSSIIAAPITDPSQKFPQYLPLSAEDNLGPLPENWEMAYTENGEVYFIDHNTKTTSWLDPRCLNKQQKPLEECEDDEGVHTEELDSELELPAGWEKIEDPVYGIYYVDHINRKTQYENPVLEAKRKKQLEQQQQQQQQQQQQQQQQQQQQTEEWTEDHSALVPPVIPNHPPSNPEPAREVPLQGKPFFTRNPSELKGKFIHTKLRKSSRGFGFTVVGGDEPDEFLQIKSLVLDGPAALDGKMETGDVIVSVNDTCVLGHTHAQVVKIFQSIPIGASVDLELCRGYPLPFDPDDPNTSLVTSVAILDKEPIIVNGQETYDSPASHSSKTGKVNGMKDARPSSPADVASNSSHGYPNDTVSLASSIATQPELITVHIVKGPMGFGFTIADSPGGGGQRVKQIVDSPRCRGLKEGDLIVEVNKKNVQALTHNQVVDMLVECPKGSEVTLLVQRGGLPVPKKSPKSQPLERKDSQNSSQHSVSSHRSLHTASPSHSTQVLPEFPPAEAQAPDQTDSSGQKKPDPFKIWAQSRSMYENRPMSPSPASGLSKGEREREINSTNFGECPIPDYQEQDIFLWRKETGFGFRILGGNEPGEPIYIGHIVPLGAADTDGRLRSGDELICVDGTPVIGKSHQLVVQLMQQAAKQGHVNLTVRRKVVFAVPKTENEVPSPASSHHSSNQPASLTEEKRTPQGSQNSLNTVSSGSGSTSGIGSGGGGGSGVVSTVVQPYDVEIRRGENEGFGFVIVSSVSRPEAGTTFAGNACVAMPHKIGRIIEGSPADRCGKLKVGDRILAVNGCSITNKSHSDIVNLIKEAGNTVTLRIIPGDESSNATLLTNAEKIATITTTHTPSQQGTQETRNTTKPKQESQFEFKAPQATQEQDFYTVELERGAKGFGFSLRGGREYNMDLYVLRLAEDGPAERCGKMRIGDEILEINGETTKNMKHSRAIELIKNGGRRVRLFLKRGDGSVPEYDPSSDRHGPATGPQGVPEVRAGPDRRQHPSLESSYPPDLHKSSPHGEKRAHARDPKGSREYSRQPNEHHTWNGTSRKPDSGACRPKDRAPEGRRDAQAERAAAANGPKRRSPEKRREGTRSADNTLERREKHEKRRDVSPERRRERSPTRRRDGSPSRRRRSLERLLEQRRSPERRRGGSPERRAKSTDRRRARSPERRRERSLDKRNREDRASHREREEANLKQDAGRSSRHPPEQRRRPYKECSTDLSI
log2 fold change [1]: 0.025
log2 fold change [2]: -0.026
log2 fold change [3]: -0.005
log2 fold change [4]: 0.054
log2 fold change [5]: -0.016

ILF3 isoform 7 (UniProt Q12906)
log2 fold change [1]: 0.038
log2 fold change [2]: -0.061
log2 fold change [3]: -0.126
log2 fold change [4]: 0.194
log2 fold change [5]: 0.028

ITM2C (UniProt Q9NQX7)
log2 fold change [1]: -0.077
log2 fold change [2]: 0.007
log2 fold change [3]: 0.122
log2 fold change [5]: -0.121

LTV1 (UniProt Q96GA3)
log2 fold change [1]: -0.02
log2 fold change [2]: -0.137
log2 fold change [3]: -0.033
log2 fold change [4]: 0.17
log2 fold change [5]: 0

MFN2 (UniProt O95140)
log2 fold change [1]: 0.01
log2 fold change [2]: 0.038
log2 fold change [3]: 0.013
log2 fold change [4]: -0.026
log2 fold change [5]: 0.001

LNPEP (UniProt Q9UIQ6)
Sequence of UniProt Q9UIQ6 (Q9UIQ6 whole entry, looked up): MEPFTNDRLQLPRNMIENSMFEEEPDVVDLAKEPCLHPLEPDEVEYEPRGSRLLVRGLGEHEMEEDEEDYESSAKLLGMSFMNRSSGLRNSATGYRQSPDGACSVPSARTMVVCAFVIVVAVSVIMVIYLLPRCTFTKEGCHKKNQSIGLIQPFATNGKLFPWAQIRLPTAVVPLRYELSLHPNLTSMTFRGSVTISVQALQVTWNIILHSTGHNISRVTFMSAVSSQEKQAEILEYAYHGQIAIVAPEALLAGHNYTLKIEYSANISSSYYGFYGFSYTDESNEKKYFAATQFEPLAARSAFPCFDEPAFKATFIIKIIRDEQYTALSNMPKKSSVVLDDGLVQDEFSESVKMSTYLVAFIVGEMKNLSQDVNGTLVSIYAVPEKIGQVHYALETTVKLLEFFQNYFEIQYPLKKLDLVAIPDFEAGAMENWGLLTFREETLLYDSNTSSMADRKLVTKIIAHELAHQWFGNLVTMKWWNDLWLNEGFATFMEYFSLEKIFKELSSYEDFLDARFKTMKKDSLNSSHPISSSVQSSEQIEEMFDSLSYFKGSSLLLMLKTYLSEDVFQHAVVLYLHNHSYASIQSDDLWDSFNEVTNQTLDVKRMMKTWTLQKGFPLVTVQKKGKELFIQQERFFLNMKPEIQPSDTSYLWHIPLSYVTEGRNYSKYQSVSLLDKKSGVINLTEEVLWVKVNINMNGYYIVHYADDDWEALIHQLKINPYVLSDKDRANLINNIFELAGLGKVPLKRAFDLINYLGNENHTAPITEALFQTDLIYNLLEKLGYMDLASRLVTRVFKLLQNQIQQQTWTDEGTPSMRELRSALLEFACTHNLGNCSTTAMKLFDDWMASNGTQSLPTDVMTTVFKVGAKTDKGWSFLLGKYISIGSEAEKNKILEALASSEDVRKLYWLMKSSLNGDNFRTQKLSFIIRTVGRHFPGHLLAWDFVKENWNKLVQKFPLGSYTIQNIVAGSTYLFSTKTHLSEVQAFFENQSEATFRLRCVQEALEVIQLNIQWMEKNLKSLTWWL
log2 fold change [1]: 0.066
log2 fold change [2]: 0.061
log2 fold change [3]: 0.001
log2 fold change [4]: -0.016
log2 fold change [5]: 0.046

MAPK12 (UniProt P53778)
log2 fold change [1]: -0.022
log2 fold change [2]: 0.017
log2 fold change [3]: 0.026
log2 fold change [4]: 0.008
log2 fold change [5]: -0.002

MAPKAPK3 (UniProt Q16644)
log2 fold change [1]: -0.122
log2 fold change [2]: 0.013
log2 fold change [3]: 0.027
log2 fold change [4]: -0.034
log2 fold change [5]: -0.109

MARCKSL1 (UniProt P49006)
log2 fold change [1]: -0.052
log2 fold change [2]: 0.029
log2 fold change [3]: -0.032
log2 fold change [4]: -0.008
log2 fold change [5]: 0.011
